Assay outcomes from PubChem BioAssay.
This excerpt belongs to a sample that is enriched for hits.
DUX4 inh: blocks DUX4-driven transcriptional activation. 293T-iDUX4 ZSCAN4-Gaussia luciferase reporter, 24 h; stronger effect = lower value. activity change, negative = inhibition, % (concentration not given with the values). 37,000 tested, 0.8% active;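 active means mean inhibition of at least 10% in the main channel, exceeding the control channel by a set limit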;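 further: 0% = median of neutral control wells and -100% = median of positive control wells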
Active calls of the source: *.

For C[C@@H]1CN([C@H](C)CO)S(=O)(=O)c2ccc(C#Cc3cccc(F)c3)cc2O[C@H]1CN(C)S(=O)(=O)c1cn(C)cn1 the results were DUX4 inh -2.0.
`OC[C@H]1[C@@H](c2ccc(-c3cccc(F)c3)cc2)[C@H]2CN(CCC(F)(F)F)CCCCN21` gave DUX4 inh -47.1*.
`O=C(O)C[C@H]1C[C@@H]2c3cc(NC(=O)C4CCC4)ccc3O[C@@H]2[C@@H](CO)O1` gave DUX4 inh 2.6.
For O=C(NC1CCCC1)N1CC2(C1)[C@@H](c1ccccc1)[C@@H](CO)N2CC1CC1 the results were DUX4 inh 12.6.
COCC(=O)N1[C@H](C#N)[C@H](c2ccccc2-c2ccc(C)cc2)[C@@H]1CO was read as DUX4 inh 1.1.
Screening O=C(C[C@H]1CC[C@@H](NC(=O)c2ccc3c(c2)OCO3)[C@@H](CO)O1)NCc1ccc(Oc2ccccc2)cc1 returned DUX4 inh -44.8*.
CCCNC(=O)N1C[C@H]2[C@@H](c3ccccc31)[C@@H](CO)N2Cc1ccccc1F was read as DUX4 inh -1.2.
O=C(c1ccc(F)cc1)N1CC[C@@H]2[C@H]1c1cc(C#Cc3ccc(F)cc3)ccc1N[C@@H]2CO was read as DUX4 inh 2.9.
For COCC#Cc1ccc([C@@H]2[C@H]3CN(Cc4ccccc4F)CCCCN3[C@H]2CO)cc1 the results were DUX4 inh 0.9.
C[C@H]1CN([C@@H](C)CO)C(=O)c2c(c3ccccc3n2C)-c2ccccc2CO[C@@H]1CN(C)Cc1ccc(C(F)(F)F)cc1 was read as DUX4 inh -48.5*.
O=C(N[C@@H]1C=C[C@H](CC(=O)N2CCC(Cc3ccccc3)CC2)O[C@@H]1CO)c1cnccn1 was read as DUX4 inh -4.2.
C[C@H](CO)N1C[C@H](C)[C@@H](CN(C)S(=O)(=O)c2ccc(F)cc2)OCc2ccccc2-c2c(n(C)c3ccccc23)C1=O was read as DUX4 inh -3.0.
For O=C(c1cccc(F)c1)N1CC[C@@H]2[C@H](CO)Nc3ccc(-c4ccccc4F)cc3[C@@H]21 the results were DUX4 inh -31.8*.
Screening COc1cccc(S(=O)(=O)N2CCCCN3[C@H](CO)[C@@H](c4ccc(-c5cccnc5)cc4)[C@H]3C2)c1 returned DUX4 inh -7.8.
For COc1cccc(S(=O)(=O)N2CCCCN3[C@@H](CO)[C@@H](c4ccc(C#CC5CC5)cc4)[C@@H]3C2)c1 the results were DUX4 inh 5.9.
Screening CC(C)C#Cc1ccc([C@H]2[C@H](C#N)N(C(=O)C3CCC3)[C@H]2CO)cc1 returned DUX4 inh -1.3.
For CNC[C@H]1OCCCC[C@H](C)Oc2ccc(NS(=O)(=O)c3cn(C)cn3)cc2C(=O)N([C@@H](C)CO)C[C@@H]1C the results were DUX4 inh -0.7.
O=C(C[C@@H]1CC[C@@H](NC(=O)CC2CC2)[C@@H](CO)O1)NCc1ccc(-c2ccccc2)cc1 was read as DUX4 inh 9.1.
Screening COC(=O)[C@@H]1[C@@H](CO)[C@@H]2Cn3c(ccc(-c4ccccc4)c3=O)[C@@H]2N1Cc1cccc(F)c1 returned DUX4 inh -3.8.
For CO[C@@H]1CN(C)C(=O)c2cc(NS(=O)(=O)c3ccccc3F)ccc2OC[C@@H](C)NC[C@@H]1C the results were DUX4 inh -2.7.
Screening COc1ccc(C#Cc2ccc([C@H]3[C@H](CO)N4CCCCN(S(=O)(=O)c5ccccc5)C[C@@H]34)cc2)cc1 returned DUX4 inh -30.2*.
CC(C)C(=O)Nc1ccc2c(c1)C(=O)N(C)[C@H]1CC[C@H](CC(=O)NCCc3ccccc3)O[C@@H]1CO2 was read as DUX4 inh 2.8.
`O=C(c1cnccn1)N1CC(=O)N2[C@H](C1)[C@H](c1ccc(-c3cccc(F)c3)cc1)[C@@H]2CO` gave DUX4 inh 0.8.
`CCOC(=O)c1cc2c(c(-c3cccc(Br)c3)n1)[C@@H](CCO)N(C(=O)NC(C)C)C2` gave DUX4 inh -4.7.
`O=C(C1CC1)N1CCCCN2[C@H](CO)[C@@H](c3ccc(-c4cccc(F)c4)cc3)[C@H]2C1` gave DUX4 inh -0.4.
For C/C=C/c1ccc([C@H]2[C@@H](CO)N3CCCCN(S(=O)(=O)c4cccc(C)c4)C[C@@H]23)cc1 the results were DUX4 inh -44.1*.
C[C@@H]1CN([C@@H](C)CO)C(=O)c2c(c3ccccc3n2C)-c2ccccc2CO[C@@H]1CN(C)S(=O)(=O)c1ccc(C#N)cc1 was read as DUX4 inh 3.2.
`C/C=C/c1ccc([C@@H]2[C@@H](CO)N3CCCCN(S(=O)(=O)c4ccc(F)cc4)C[C@@H]23)cc1` gave DUX4 inh -2.8.
Screening C[C@@H]1CN([C@H](C)CO)C(=O)c2cc(NC(=O)c3ccncc3)ccc2O[C@@H]1CN(C)S(=O)(=O)c1ccc(Cl)cc1 returned DUX4 inh -5.8.
CCCC(=O)Nc1ccc2c(c1)C(=O)N(C)[C@@H]1CC[C@H](CC(=O)N3CCCCC3)O[C@H]1CO2 was read as DUX4 inh -4.2.
`CN(C)C(=O)c1cccc(-c2ccc3c(c2)[C@H]2[C@H](CCN2C(=O)c2cccnc2)[C@@H](CO)N3)c1` gave DUX4 inh -0.1.
COc1cc(CN2CC3(CCN(C(=O)Nc4cccc(F)c4)CC3)c3c(n(C)c4cc(OC)ccc34)[C@H]2CO)cc(OC)c1 was read as DUX4 inh -37.0*.
`COCC(=O)NC[C@H]1[C@@H](c2ccc(C3=CCCC3)cc2)[C@@H](CO)N1C(C)=O` gave DUX4 inh -1.6.
For C[C@@H]1CN([C@H](C)CO)C(=O)c2ccccc2-c2ccccc2CO[C@H]1CN(C)S(=O)(=O)c1cccc(F)c1 the results were DUX4 inh 2.1.
`Cc1cccc(-c2ccc([C@H]3[C@H]4CN(CCC(F)(F)F)CCCCN4[C@H]3CO)cc2)c1` gave DUX4 inh -49.3*.
`CS(=O)(=O)N(CC1CCC1)C[C@@H]1N[C@H](CO)[C@@H]1c1ccccc1` gave DUX4 inh 1.0.
CO[C@@H]1CN(C)C(=O)c2ccc(NC(C)=O)cc2OC[C@H](C)N(Cc2cccnc2)C[C@H]1C was read as DUX4 inh 2.0.
OC[C@@H]1[C@H](c2ccc(C#Cc3ccccc3F)cc2)[C@@H]2CN(CC3CCOCC3)CCCCN12 was read as DUX4 inh -7.5.
`CCCC#Cc1ccc([C@H]2[C@H](CO)N3C(=O)CN(C(=O)Nc4cccc(F)c4)C[C@@H]23)cc1` gave DUX4 inh -69.3*.
CCCNC(=O)N1CC2(C1)CN(Cc1ccc(F)cc1)[C@H](CO)c1[nH]c3cc(OC)ccc3c12 was read as DUX4 inh -8.3.
Screening CC(=O)N1[C@H](CO)[C@H](c2ccccc2)C12CN(C(=O)Nc1ccccc1F)C2 returned DUX4 inh -1.2.
Screening CCC(=O)N1CCCCN2[C@H](C1)[C@@H](c1ccc(-c3cccc(C#N)c3)cc1)[C@@H]2CO returned DUX4 inh 3.7.
CCCN(C)C[C@H]1Oc2cc(-c3ccc(F)cc3)ccc2S(=O)(=O)N([C@H](C)CO)C[C@H]1C was read as DUX4 inh -0.2.
Screening CCCN(C)C[C@@H]1OCCCC[C@@H](C)Oc2ccc(NC(=O)Nc3ccc4c(c3)OCO4)cc2C(=O)N([C@H](C)CO)C[C@H]1C returned DUX4 inh 1.8.
CO[C@H]1CC[C@@H]2CCN(C)C(=O)CCCN(C)C(=O)c3cc(C#N)ccc3OC[C@@H]1O2 was read as DUX4 inh -3.2.
